Sampled rows, rich in hits. Any-hit rate of the full collection: about 0.99%.
AmpC inh detg = qHTS Inhibitors of AmpC Beta-Lactamase (assay with detergent); actives 0.041% (n = 370,000); Potency, µM (top dose mostly 114 µM), for the others: top-dose activity change, negative = inhibition, actives largely listed as inhibitors; P00811; AID 485294, 2010; AmpC hydrolysis of nitrocefin, absorbance 480 nm, 0.01% Triton;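 also: potency is read from the fitted curve at half-maximal effect; 0% = no-compound wells and -100% = no-enzyme wells; nearly all actives have a fitted effect of over 25% in size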
Target sequence (P00811 whole entry, looked up): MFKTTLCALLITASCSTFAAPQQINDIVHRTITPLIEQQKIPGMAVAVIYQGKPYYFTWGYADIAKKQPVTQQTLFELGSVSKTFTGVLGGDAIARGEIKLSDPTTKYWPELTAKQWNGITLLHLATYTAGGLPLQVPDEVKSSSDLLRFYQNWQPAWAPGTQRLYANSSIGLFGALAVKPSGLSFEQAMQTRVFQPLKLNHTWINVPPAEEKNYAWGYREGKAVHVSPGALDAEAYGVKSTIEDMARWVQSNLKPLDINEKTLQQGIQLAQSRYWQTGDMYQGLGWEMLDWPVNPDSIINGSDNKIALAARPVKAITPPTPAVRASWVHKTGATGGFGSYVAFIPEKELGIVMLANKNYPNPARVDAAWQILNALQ
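20 mM phosphate pH 7.0 + 0.01% (detergent screen) or 0.0001% Triton X-100; 5.3 nM AmpC reagent; cpd preinc 15 min RT; nitrocefin (800 uM stock) to start; A480 q20 s × 4 min; Activity was normalised to no-enzyme and no-compound control wells.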
AMA1 RON2 block = qHTS for Inhibitors of AMA1-RON; Towards Development of Antimalarial Drug Lead: Primary Screen; AlphaScreen AMA1-biotinylated RON2 peptide binding; Potency, µM (top dose mostly 58.2 µM), without a hit: top-dose activity change, negative = inhibition, actives largely listed as inhibitors; actives 0.2% (n = 360,000); AID 720542, 2013;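 also: potency is read from the fitted curve at half-maximal effect; 0% = vehicle wells and -100% = peptide control; nearly all actives have a fitted effect of over 45% in size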
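AMA1 (3D7) with his tag at 25 nM final met compounds first, then biotinylated RON2 peptide at 25 nM; detection used donor plus acceptor beads, 10 µg/mL apiece, read by AlphaScreen after 30 min at room temperature.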
AmpC inh no detg = qHTS Inhibitors of AmpC Beta-Lactamase (assay without detergent); P00811; AmpC nitrocefin hydrolysis, absorbance 480 nm, 0.0001% Triton; actives 0.52% (n = 330,000); Potency, µM (series often up to 57.1 µM), for inactives: top-dose activity change, negative = inhibition, actives largely listed as inhibitors;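 also: potency is read from the fitted curve at half-maximal effect; plate controls were no compound for no effect and no enzyme for full effect; nearly all actives have a fitted effect of over 20% in size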
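AmpC (5.3 nM in the dispensed reagent) in 20 mM phosphate pH 7.0 with 0.01% (detergent screen) or 0.0001% Triton X-100 was preincubated with compounds for 15 min at room temperature. Nitrocefin was then added from an 800 uM solution, and hydrolysis was followed at 480 nm.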
NS1 function inh = qHTS Assay for Inhibitors of Influenza NS1 Protein Function | Potency, µM (doses to about 46.1 µM), inactives show at the highest dose activity, positive = more growth | actives 0.4% (n = 270,000) | AID 2326, 2010; calls by dose curve; also: potency is read from the fitted curve at half-maximal effect; actives are rising curves; nearly all actives have a fitted effect of over 50% in size
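Recovery from NS1-induced slow growth read by OD600 in budding yeast switched to galactose assay medium (pH 6.0, -URA) at 1:100 dilution. Compound 23 nl per well; the matching strain lacking NS1 serves as control.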
SARS PLP yeast = qHTS of Yeast-based Assay for SARS-CoV PLP | AID 485353, 2010 | Potency, µM (top dose mostly 32.9 µM), without a hit: top-dose activity, positive = growth rescue, most hits filed as activators | S. cerevisiae expressing SARS-CoV PLpro, growth rescue | actives 0.19% (n = 330,000); calls by dose curve; also: potency is read from the fitted curve at half-maximal effect; 0% is about no effect; nearly all actives have a fitted effect of over 55% in size
NS1 inh valid = Assay for Inhibitors of Influenza NS1 Protein Function: Hit Validation; shares compounds with NS1 function inh; influenza NS1 function cell assay, 15-point titration; 1,400 tested, under 10 active; activity change, negative = inhibition, % at 32.9 µM; calls by dose curve; also: 0% is about no effect
Flu PR8 replic = Assay for Inhibitors of Influenza NS1 Protein Function: Influenza virus replication assay in MDCK cells infected with virus A/PR/8/34 | MDCK infected influenza A/PR/8/34, virus titer TCID50; hits give low values | shares compounds with NS1 function inh | AID 504647, 2011 | virus titer (log TCID50), log10 TCID50 at 5 µM | actives 30% (n = 95); call rule not given here
* marks the source's active call; other numbers are inactive results; u = inconclusive; x = not tested or not shown; [ ] = another dose, or the depositor's remark. Unless noted, calls follow the shape of the dose curve; as a rule, active = well fitted curve in the direction sought with a large enough effect; inconclusive = small, poorly fitted or top-dose-only effect, or another doubt; inactive = no such curve, though single readings can be large; an effect the other way counts as inactive or inconclusive.

SMILES | AmpC inh detg | AMA1 RON2 block | AmpC inh no detg | NS1 function inh | SARS PLP yeast | NS1 inh valid | others
CCCCC(c1nnnn1Cc1ccco1)N1CCN(c2nc3ccccc3s2)CC1 (stereo not given) | -14% | -27% | 7% | -128% | -9% | x
Cc1cccc(C(=O)Nc2nnc(S(=O)(=O)N(C)c3ccccc3C)s2)c1 | -3% | x | x | x | x | x
COC(=O)c1cc(=O)n(CCc2ccccc2)c(=Nc2ccc(F)cc2)s1 | -15% | -19% | 0.71µM* | -2% | -12% | x
COC(=O)c1cc2sc(Cl)cc2n1CC(=O)Nc1cc(C)cc(C)c1 | 2% | x | x | x | x | x
CCOC(=O)c1c(S(=O)(=O)N2CCC(C(=O)Nc3cccc(C)n3)CC2)c(C)n(C)c1C | 8% | x | x | x | x | x
Cc1ccc2oc(C(=O)Nc3sc4c(c3C(=O)NCc3cccnc3)CCCC4)cc(=O)c2c1 | 12% | x | x | x | x | x
CC(=O)c1c(COC(=O)c2cccnc2)nc2ccccc2[n+]1[O-] | -20% | 10% | -14% | 5µM* | 2% | 18
CC(C)c1ccc(NC(=O)C2CCCN(S(=O)(=O)c3ccc4[nH]c(=O)oc4c3)C2)cc1 (stereo not given) | 16% | x | x | x | x | x
COCCCNS(=O)(=O)c1ccc(N2CCCCS2(=O)=O)cc1 | 14% | x | x | x | x | x
COC(=O)C(NC(=O)c1ccc(F)cc1)(Nc1ncc(S(=O)(=O)c2ccc([N+](=O)[O-])cc2)s1)C(F)(F)F (stereo not given) | -14% | -3% | 8.9µM* | 7.9µM* | -1% | 14
CCOC(=O)C1=C(c2ccccc2)NC(SCC(=O)Nc2ccccc2C)=C(C#N)C1c1ccco1 (stereo not given) | -6% | 10% | -42% | 11µM* | 0% | u
Cc1ccc(-c2cc(C(=O)Nc3ccc(SC(F)F)cc3)no2)cc1F | -3% | x | x | x | x | x
c1ccc(Cn2nnnc2C(c2ccccc2)N2CCN(c3nc4ccccc4s3)CC2)cc1 (stereo not given) | u | 13% | -5% | 10µM* | -2% | -14
CCC(C)c1ccc(NC(=S)NN2CCOCC2)cc1 (stereo not given) | 0% | -11% | 17% | 4% | u | x
Cc1cccc(NS(=O)(=O)c2cccc(C(=O)Nc3cccc(C(=O)O)c3)c2)c1 | -6% | -5% | -24% | 2.2µM* | -1% | 31
O=C(N/N=C/C=C\c1ccccc1[N+](=O)[O-])c1cc(-c2ccccc2)nc2ccccc12 | -4% | 30% | -24% | 7.1µM* | -1% | 11
COc1ccc(C(=O)NC(C)C2CC3CCC2C3)cc1 (stereo not given) | u | 0% | -18% | 4% | 2% | x
Cc1c(N=Cc2cccs2)c(=O)n(-c2ccccc2)n1C | 5% | 7% | 0% | 14µM* | 2% | 0
Cc1cnn(-c2cc(N/N=C/c3ccccc3Cl)ncn2)c1 | 7% | 6% | 23% | 14µM* | 3% | -14
COc1ccc(NC(=O)C(NS(=O)(=O)c2cccc3nsnc23)C(C)C)cc1OC (stereo not given) | -7% | x | x | x | x | x
CCC(=O)N1CCC2(CC1)Oc1ccc(Cl)cc1C(=O)C21CC(c2ccccc2)=NO1 (stereo not given) | 1% | 11% | 150% | u | 0% | u
CN1C(=O)c2ccccc2Sc2ccc(NC(=O)COc3ccc(Cl)cc3)cc21 | -1% | x | x | x | x | x
Cc1ccc(-n2c(Cn3c(C)nc4ccccc43)n[nH]c2=S)cc1 | 6% | 10% | 4% | u | -21% | 22
COC(=O)c1c(NC(=O)CN2CCN(Cc3ccc4c(c3)OCO4)CC2)sc(C)c1C | -20% | 14% | 164% | -54% | -1% | x
COCCCNc1nc(NCc2ccc(C)cc2)c2cnn(C)c2n1 | 5% | x | x | x | x | x
SMILES | AmpC inh detg | AMA1 RON2 block | AmpC inh no detg | NS1 function inh | SARS PLP yeast | NS1 inh valid | others
CSc1ccc(CCNC(=O)c2cc3cc(S(=O)(=O)N4CCCCC4)ccc3n2C)cc1 | 0% | x | x | x | x | x
COc1cccc(-c2ccnc3c(-c4ccc(F)cc4)c(C)nn23)c1 | 2% | x | x | x | x | x
Cc1cc(C(F)(F)F)c2c(n1)sc1c(O)cc(=O)[nH]c12 | 0% | -4% | -19% | 29% | 13% | x
O=C(Nc1nnc(SCc2cc(=O)n3cc(Cl)ccc3n2)s1)c1cccc(F)c1 | 19% | x | x | x | x | x
O=C(C[n+]1cccc2ccccc21)c1ccc(Br)cc1 | u | 13% | -22% | 11% | -3% | x
Cc1ccc(C)c(NC(=O)CN2C(=O)C3(SCC(=O)N3c3ccc(C)c(C)c3)c3ccccc32)c1 (stereo not given) | 14% | x | x | x | x | x
Cc1nn(C)c(C)c1S(=O)(=O)NC1CCCC1 | -11% | -2% | -13% | 8% | -7% | x
Cc1cccc(NC(=O)C2CCCN(c3nc(C)cc(C)n3)C2)c1 (stereo not given) | -7% | 1% | 9% | 8.9µM* | -1% | 1
O=C(Cn1cc2c(n1)CCCC2)NCCCN1CCN(C2CCCCC2)CC1 | -5% | 11% | 5% | 8.9µM* | 3% | 8
C/C(=N\NC(=O)C1CCCC1)c1ccc(Cl)cc1 | 0% | -9% | -15% | u | 8% | 2
C=CCOc1cccc(/C=C2\C(=O)N(Cc3ccc(C)cc3)C(C)=C2C(=O)OC)c1 | -10% | u | -36% | 11% | -4% | x
Cc1ccc(NC(=O)Nc2cccnc2)cc1Cl | -11% | 7% | -17% | -9% | -2% | x
COc1ccc(CCNC(=O)Cn2ccc3cc(S(=O)(=O)N4CCCC4)ccc32)cc1OC | -7% | -6% | 25% | 2.5µM* | 7% | -5
CCOc1ccccc1Oc1nc(C)nc2c1oc1ccccc12 | 11% | x | x | x | x | x
CC(=O)N1CCN=C1SCc1ccccc1F | -7% | 6% | 3.5µM* | 1.3µM* | 2% | 5
COc1ccc(CCNC(=O)c2nc(-c3ccc(Cl)cc3)n3c2CCCCC3)c(OC)c1 | 12% | x | x | x | x | x

High-throughput results as filed in PubChem.
